A selection: hits, their analogues and other compounds. The true share with any hit is near 4%.
TRHR agonist: qHTS for Small Molecule Agonists and Allosteric Enhancers of Human TRH Receptor: Primary Screen for Agonists. Thyrotropin-releasing hormone receptor (Homo sapiens), P34981. TRHR cells, calcium flux fluo-8, FDSS agonist mode. actives 0.18% (n = 360,000). activation, % at 2 µM. AID 493084, 2011
Target sequence (P34981 whole entry, looked up): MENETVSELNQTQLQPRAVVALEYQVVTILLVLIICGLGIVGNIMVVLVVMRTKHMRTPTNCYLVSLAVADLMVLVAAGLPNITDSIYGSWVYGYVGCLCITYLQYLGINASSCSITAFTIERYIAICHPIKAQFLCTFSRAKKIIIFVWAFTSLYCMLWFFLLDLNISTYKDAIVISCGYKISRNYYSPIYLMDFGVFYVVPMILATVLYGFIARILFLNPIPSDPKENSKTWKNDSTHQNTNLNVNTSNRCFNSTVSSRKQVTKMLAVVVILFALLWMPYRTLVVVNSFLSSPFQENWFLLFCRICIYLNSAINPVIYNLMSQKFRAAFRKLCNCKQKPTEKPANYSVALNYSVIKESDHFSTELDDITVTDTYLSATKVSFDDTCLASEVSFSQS
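Fluo-8-loaded TRHR cells; 10 s baseline, compound added, kinetic Ca2+ fluorescence read 1/s, agonist mode.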
TRHR enhancer: qHTS for Small Molecule Agonists and Allosteric Enhancers of Human TRH Receptor: Primary Screen for Enhancers. Thyrotropin-releasing hormone receptor (Homo sapiens), P34981. TRHR cells, fluo-8 calcium fluorescence, EC20 TRH enhancement. enhancement, % at 2 µM. actives 0.66% (n = 360,000); in the data active = enhancement above about 30%
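TRHR-expressing cells loaded with fluo-8 calcium dye were read kinetically (ex 480/em 530) during compound addition, then stimulated with an EC20 of TRH (10 nM final). Enhancement of the Gq-mediated intracellular calcium response was scored.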
D1 PAM: Potentiators of Human D1 Dopamine Receptor: qHTS; HEK293 TREx D1 cells, calcium flux, dopamine EC20 potentiation; actives 0.036% (n = 360,000); AID 504651, 2011; potentiation, % at 10 µM; D(1A) dopamine receptor (Homo sapiens), P21728; in the data active = potentiation above about 30%
D1 antag: Antagonist of Human D 1 Dopamine Receptor: qHTS; D(1A) dopamine receptor (Homo sapiens), P21728; HEK293 TREx D1 cells, calcium flux, dopamine EC80; active compounds read low; activity change, negative = inhibition, % at 10 µM; actives 3.2% (n = 360,000); in the data active = activity change below about -30%
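Using tetracycline-induced force-coupled D1 Hek293 cells and a calcium dye, signals were followed for 180 s after compound, then for 180 s after EC80 dopamine, to detect inhibitors.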
D1 ag: Allosteric Agonists of the Human D1 Dopamine Receptor: qHTS; D(1A) dopamine receptor (Homo sapiens), P21728; HEK293 T-REx D1 cells, calcium flux, agonist mode; activation, % at 2 µM; actives 1% (n = 360,000)
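Inducible HEK293 T-REx D1 cells, force-coupled to calcium signalling, were plated at 4000 cells/well with tetracycline and held overnight at 30 C. After no-wash calcium dye loading, compound-evoked calcium rise over 180 s flagged agonists.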
GRP78 ERSR act: qHTS for Inducers of the Endoplasmic Reticulum Stress Response (ERSR) in Human Glioma: qHTS. Potency, µM, actives largely listed as activators. actives 0.02% (n = 420,000). U87-MG GRP78 promoter luciferase reporter, 16 h. AID 602332, 2012; active = well fitted activation curve with a large enough effect; also: series mostly up to about 76 µM; nearly all actives have a fitted effect of over 35% in size
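ERSR induction read as luciferase luminescence (Bright-Glo, 10 min at room temperature) in stably transfected human U87-MG glioma cells exposed to compounds for 16 h, using GRP78 as sensor.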
Numbers stand for hits; i = inactive; nt = no result shown; ! = a repeat was not active. Rule as the data show it, unless noted: active = activation above about 30%; inactive = the rest.

SMILES	TRHR agonist	TRHR enhancer	D1 PAM	D1 antag	D1 ag	GRP78 ERSR act
COc1ccc(OCc2nc3c4c(-c5ccccc5)c(-c5ccccc5)oc4ncn3n2)cc1	i	i	i	i	i	i
Cc1ccc(C(=O)Nc2ccccc2[N+](=O)[O-])cc1S(=O)(=O)N1CCOCC1	i	i	i	-34	i	i
O=C(NCCSCc1ccc(Cl)cc1Cl)c1ccc(CN2CCOCC2)cc1	i	i	i	-31	i	i
CCN(CCNCC(O)COc1ccccc1C(C)C)c1cccc(C)c1 (configuration not stated)	i	i	i	i	56	i
C#CCCCCCCCCC(=O)NCCCC	i	i	i	i	i	i
O=c1c2ccccc2n2c(=S)[nH]nc2n1-c1ccccc1	i	i	i	i	i	i
Cc1nc(SCc2ccc(Br)cc2)[nH]c(=O)c1C	i	i	i	-41	i	i
CCC(C)NC(=O)CN1C(=O)COc2ccc(S(=O)(=O)N3CCOCC3)cc21 (configuration not stated)	i	30.2!	i	i	i	i
Cc1cc(C)nc(SCC(=O)OCC(=O)Nc2nc3ccccc3s2)n1	i	i	i	i	31.3	i
O=C(Nc1ccc(F)c(F)c1)C1CCCN(S(=O)(=O)c2cccc3nonc23)C1 (configuration not stated)	i	i	i	i	33!	i
CCN1/C(=C\C=C(C(C)=O)C(C)=O)Sc2ccccc21	i	i	i	i	80	i
COC(=O)c1[nH]c2ccc(Cl)cc2c1NC(=O)CCN1CCOCC1	i	i	i	-38	i	i
CCOc1cc(/C=C2\C(=O)N(CCc3ccc(OC)c(OC)c3)C(C)=C2C(=O)OC)ccc1O	i	i	i	i	i	i
C/C(=N/Nc1ccccc1[N+](=O)[O-])c1ccc([N+](=O)[O-])cc1	i	i	i	i	i	i
Cc1ccc(S(=O)(=O)c2cc3c(=O)n4ccccc4nc3n(CCc3ccccc3)c2=N)cc1	i	i	i	i	i	i
CCOC(=O)c1c[nH]n2c(=S)ncnc12	nt	nt	nt	nt	nt	i
CCOc1cc(C(=O)Nc2ccc(N3CCOCC3)cc2)cc(Br)c1OC	i	i	i	i	i	i
Cc1ccc(NC(=O)COC(=O)Cn2c(C)csc2=O)cc1	i	i	i	i	i	i
COC(=O)c1ccccc1NC(=S)NC(NC(=O)COc1ccccc1)C(Cl)(Cl)Cl (configuration not stated)	i	i	i	i	i	i
COc1ccc(-c2nc(CSCC(=O)N3CCN(c4ccc(F)cc4)CC3)c(C)o2)cc1	i	i	i	-33	i	i
N#CC1=C(N)N(c2ccccc2)C(c2cccc([N+](=O)[O-])c2)C1(C#N)C#N (configuration not stated)	i	i	i	-30	i	i
O=C(Nc1cc2c3c(c1)CC(=O)N3CCC2)c1ccc(Br)cc1	i	i	i	i	i	i
O=C(c1cc2ncc(CCCl)cn2n1)N1CCCCCC1	i	i	i	-48	i	i
CCc1nn2c(=O)cc(COC(=O)CNC(=O)COc3ccc(C)cc3)nc2s1	i	i	i	-52	i	i
O=C(C1=C(O)C(=O)N(CCN2CCOCC2)C1c1cccc(Br)c1)c1cccs1 (configuration not stated)	i	i	i	i	i	i
SMILES	TRHR agonist	TRHR enhancer	D1 PAM	D1 antag	D1 ag	GRP78 ERSR act
Cc1cc(C)c[n+](C[n+]2cc(C)cc(C)c2)c1	i	i	i	i	i	i
Cc1ccnc(NS(=O)(=O)c2ccc(N3C(=O)C4CCCCC4C3=O)cc2)n1 (configuration not stated)	i	37	i	i	i	i
CSc1ccccc1N1CCN(C(=O)Nc2ccc3c(c2)NC(=O)CO3)CC1	i	i	i	-49	i	i
COc1cccc(CNC(=O)c2ccccc2C(=O)NC(C)(C)C(=O)NCc2cccc(OC)c2)c1	i	i	i	i	i	i
CC(C)CN(C(=O)c1cc(Cl)nc2ccccc12)c1c(N)n(Cc2ccccc2)c(=O)[nH]c1=O	i	i	i	i	i	i
C=CCn1c(SCC(=O)Nc2ccc(O)cc2)nc2sc(CC)cc2c1=O	i	i	i	-31.5	i	i
CC(=O)NS(=O)(=O)c1cccnc1Nc1cccc(Cl)c1C	i	i	i	-33	i	i
N#Cc1ccc(NC(=O)Nc2ccc(Cl)cc2)cc1	i	i	i	-41.3	31.0	i
Cc1cccc(OCC(=O)N(Cc2ccco2)c2c(N)n(Cc3ccccc3)c(=O)[nH]c2=O)c1	i	i	i	i	i	i
COc1ccc(CNC(=O)c2c[nH]c3ccccc3c2=O)cc1	i	i	i	i	i	i
Cc1ccc(N2CC(C(=O)OCC(=O)Nc3ccccc3C)CC2=O)cc1 (configuration not stated)	i	i	i	i	i	i
Cc1cc(-c2nnc(SCc3ccccn3)o2)no1	i	31	i	i	i	i
Cc1ccc2oc(C(=O)Nc3ccc(S(=O)(=O)N(C)Cc4ccccc4)cc3)cc(=O)c2c1	i	i	i	i	i	i
COc1ccccc1NC(=O)CN(c1ccccc1C)S(C)(=O)=O	i	i	i	i	i	i
O=C(COC(=O)Cc1c(Cl)cccc1Cl)NCc1ccccc1	nt	nt	nt	nt	nt	i
Cn1ncc(-c2ccno2)c1C(=O)O	i	i	i	i	37	i
Cc1cccc(NC(=O)Cn2c(=O)oc3cc(S(=O)(=O)NCc4ccccc4)ccc32)c1	i	i	i	-35	i	i
Cc1ccc(OCc2cc(C(=O)NCCn3cccn3)no2)cc1C	i	i	i	i	i	i
Cc1ccc(CNc2cc(C(=O)O)ccc2C)s1	i	i	i	i	i	i
COc1ccc(OC)c(NC(=O)CCN2CCN(c3ccccc3F)CC2)c1	i	i	i	-38	i	i

Screening results: PubChem, National Center for Advancing Translational Sciences (NCATS)
